Measurements as given in PubChem BioAssay (EPA / NIEHS).
“And” between values parts separate entries of the source, which are not always exact repeats. Identical values can stand only once. Results filed as inconclusive are left out. The source made the active and inactive calls. How the source made its calls: active means hit-call score of the fitted dose curve at least 0.9, where 1 is the maximum; inconclusive means response in the unintended direction; inactive means score below 0.9.

Tests used:
[1] = molecular target: mouse Cholecystokinin, CCK1 Receptor (CCKA), Cckar (gene 12425) (UniProt O08786); assay: NVS_GPCR_mCCKAPeripheral: NovaScreen (NVS) G Protein-Coupled Receptor Assay for mouse Cholecystokinin, CCK1 Receptor (CCKA) (AID 2283285)
Outline: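 Chemicals were first screened in duplicate at 25 uM, with those meeting threshold (e.g., 30% inhibition) retested in singleton concentration series to 50 uM maximum. Binding of radioligand to mouse pancreatic membranes was read after 2 h by filtration and scintillation counting.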

[2] = molecular target: rat Serotonin, 5-Hydroxytryptamine Receptor 1 (5HT1), Non-Selective Binding, Htr1a (gene 24473) (UniProt P19327); assay: NVS_GPCR_r5HT1_NonSelective: NovaScreen (NVS) G Protein-Coupled Receptor Assay for rat Serotonin, 5-Hydroxytryptamine Receptor 1 (5HT1), Non-Selective Binding (AID 2283286)
Description: (§1) NVS_GPCR_r5HT1_NonSelective is a biochemical, single-readout assay that uses extracted gene-proteins from Rat cortical membranes in a tissue-based cell-free assay. Measurements were taken 1 hour after chemical dosing in a 48-well plate.NVS_GPCR_r5HT1_NonSelective is one of one assay component(s) measured or calculated from the NVS_GPCR_r5HT1_NonSelective assay. It is designed to make measurements of radioligand binding, a form of binding reporter, as detected with scintillation counting signals by Filter-based radiodetection technology.Data from the assay component NVS_GPCR_r5HT1_NonSelective was analyzed into 1 assay endpoint. This assay endpoint, NVS_GPCR_r5HT1_NonSelective, was analyzed in the positive analysis fitting direction relative to DMSO as the negative control and baseline of activity. Using a type of binding reporter, loss-of-signal activity can be used to understand changes in the binding as they relate to the gene Htr1a. Furthermore, this assay endpoint can be referred to as a primary readout, because the performed assay has only produced 1 assay endpoint. To generalize the intended target to other relatable targets, this assay endpoint is annotated to the gpcr intended target family, where the subfamily is rhodopsin-like receptor.
(§2) Binding assays used specific radioligands (tritiated, iodinated) with non-radioactive competitive displacement ligands in agonist or antagonist protocols (as indicated) and various reference compounds and inhibitors to titrate specific binding to receptors and transporters. Most enzyme assays (CYPs, kinases, phosphatases, proteases, HDACs) used recombinant protein and specific substrates (fluorescence mostly, some colorimetric and radioactive) and inhibitors, followed by a biochemical separation of substrate and product. All assays for the biochemical HTS were initially run in duplicate at a single concentration (10 uM for CYP450 assays and 25 uM for all others). Assay-chemical combinations meeting a pre-defined threshold (e.g., 30% inhibition and other criteria defined below) were then run in singleton concentration-response format with maximum concentration of 20 uM for CYPs and 50 uM for all others. Each assay was run with positive and negative controls, and concurrent controls on every plate. The follow-up (secondary) screen tested active chemical-pairs in concentration series, as well as a few additional assays not tested in the primary screen, some selected negative inactives, and several cases re-run in the concentration series for confirmatory purposes.

[3] = system: rabbit Platelet Activating Factor Receptor (PAF), gene 100354046; assay: NVS_GPCR_rabPAF: NovaScreen (NVS) G Protein-Coupled Receptor Assay for rabbit Platelet Activating Factor Receptor (PAF) (AID 2283287)
Description: as §1, with “NVS_GPCR_rabPAF” for “NVS_GPCR_r5HT1_NonSelective”, “Rabbit platelets” for “Rat cortical membranes”, “plate.NVS_GPCR_rabPAF” for “plate.NVS_GPCR_r5HT1_NonSelective”, “NVS_GPCR_rabPAF,” for “NVS_GPCR_r5HT1_NonSelective,”, “PTAFR.” for “Htr1a.”
(§3) Binding assays used specific radioligands (tritiated, iodinated) with non-radioactive competitive displacement ligands in agonist or antagonist protocols (as indicated) and various reference compounds and inhibitors to titrate specific binding to receptors and transporters. Most enzyme assays (CYPs, kinases, phosphatases, proteases, HDACs) used recombinant protein and specific substrates (fluorescence mostly, some colorimetric and radioactive) and inhibitors, followed by a biochemical separation of substrate and product. All assays for the biochemical HTS were initially run in duplicate at a single concentration (10 uM for CYP450 assays and 25 uM for all others). […] Each assay was run with positive and negative controls, and concurrent controls on every plate. […]

[4] = molecular target: rat Adrenergic, Alpha 1, Non-selective Receptor (Adra1), Adra1a (gene 29412) (UniProt P43140); assay: NVS_GPCR_rAdra1_NonSelective: NovaScreen (NVS) G Protein-Coupled Receptor Assay for rat Adrenergic, Alpha 1, Non-selective Receptor (Adra1) (AID 2283289)
Outline: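 Chemicals first screened in duplicate at 25 uM, then actives tested in concentration series up to 50 uM. Binding measured as displacement of radioligand from rat forebrain membrane receptors, 1 h, filtration with scintillation readout; DMSO baseline.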

[5] = molecular target: human Opioid Receptor Mu (Opiate Mu), OPRM1 (gene 4988) (UniProt P35372); assay: NVS_GPCR_hOpiate_mu: NovaScreen (NVS) G Protein-Coupled Receptor Assay for human Opioid Receptor Mu (Opiate Mu) (AID 2283290);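 further: hits lower bound tracer signal versus DMSO meaning displacement of the ligand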
Outline: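 Here, radioligand binding to CHO-extracted receptor was measured after 2.5 h using filter-based scintillation detection. Initial single-concentration screening used 25 uM in duplicate with plate controls; confirmed actives went to concentration-response testing.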

[6] = molecular target: mouse Cholecystokinin, CCK2 Receptor (CCKB), Cckbr (gene 12426) (UniProt P56481); assay: NVS_GPCR_mCKKBCentral: NovaScreen (NVS) G Protein-Coupled Receptor Assay for mouse Cholecystokinin, CCK2 Receptor (CCKB) (AID 2283293)
Outline: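 Mouse forebrain membrane preparation incubated 2 h with chemical and radioligand; bound radioactivity counted after filtration. Single-concentration duplicate screen at 25 uM, then concentration series to 50 uM max for hits, DMSO as baseline.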

[7] = molecular target: guinea pig Serotonin, 5-Hydroxytryptamine Receptor 4 (5HT4), HTR4 (gene 100135548) (UniProt O70528); assay: NVS_GPCR_g5HT4: NovaScreen (NVS) G Protein-Coupled Receptor Assay for guinea pig Serotonin, 5-Hydroxytryptamine Receptor 4 (5HT4) (AID 2283294)
Description: as §1, with “NVS_GPCR_g5HT4” for “NVS_GPCR_r5HT1_NonSelective”, “Guinea pig striatal” for “Rat cortical”, “plate.NVS_GPCR_g5HT4” for “plate.NVS_GPCR_r5HT1_NonSelective”, “NVS_GPCR_g5HT4,” for “NVS_GPCR_r5HT1_NonSelective,”, “Htr4.” for “Htr1a.”
as §3

[8] = molecular target: rat Serotonin, 5-Hydroxytryptamine Receptor (5HT), Non-Selective Binding, Htr1a (gene 24473) (UniProt P19327); assay: NVS_GPCR_r5HT_NonSelective: NovaScreen (NVS) G Protein-Coupled Receptor Assay for rat Serotonin, 5-Hydroxytryptamine Receptor (5HT), Non-Selective Binding (AID 2283295)
Description: as §1, with “NVS_GPCR_r5HT_NonSelective” for “NVS_GPCR_r5HT1_NonSelective”, “plate.NVS_GPCR_r5HT_NonSelective” for “plate.NVS_GPCR_r5HT1_NonSelective”, “NVS_GPCR_r5HT_NonSelective,” for “NVS_GPCR_r5HT1_NonSelective,”
as §2, with “Assay-chemical combinations meeting a pre-defined threshold (e.g., 30% inhibition and other criteria defined below) were then run in singleton concentration-response format with maximum concentration of 20 uM for CYPs and 50 uM for all others.” left out

[9] = molecular target: guinea pig Bradykinin Receptor B2 (BK2), BDKRB2 (gene 100135486) (UniProt O70526); assay: NVS_GPCR_gBK2: NovaScreen (NVS) G Protein-Coupled Receptor Assay for guinea pig Bradykinin Receptor B2 (BK2) (AID 2283292)
Description: as §1, with “NVS_GPCR_gBK2” for “NVS_GPCR_r5HT1_NonSelective”, “Guinea pig ileum” for “Rat cortical”, “plate.NVS_GPCR_gBK2” for “plate.NVS_GPCR_r5HT1_NonSelective”, “NVS_GPCR_gBK2,” for “NVS_GPCR_r5HT1_NonSelective,”, “Bdkrb2.” for “Htr1a.”, “receptor. […]” for “receptor.”

Sequence of rat Adrenergic, Alpha 1, Non-selective Receptor (Adra1), Adra1a (gene 29412) (P43140 whole entry, looked up): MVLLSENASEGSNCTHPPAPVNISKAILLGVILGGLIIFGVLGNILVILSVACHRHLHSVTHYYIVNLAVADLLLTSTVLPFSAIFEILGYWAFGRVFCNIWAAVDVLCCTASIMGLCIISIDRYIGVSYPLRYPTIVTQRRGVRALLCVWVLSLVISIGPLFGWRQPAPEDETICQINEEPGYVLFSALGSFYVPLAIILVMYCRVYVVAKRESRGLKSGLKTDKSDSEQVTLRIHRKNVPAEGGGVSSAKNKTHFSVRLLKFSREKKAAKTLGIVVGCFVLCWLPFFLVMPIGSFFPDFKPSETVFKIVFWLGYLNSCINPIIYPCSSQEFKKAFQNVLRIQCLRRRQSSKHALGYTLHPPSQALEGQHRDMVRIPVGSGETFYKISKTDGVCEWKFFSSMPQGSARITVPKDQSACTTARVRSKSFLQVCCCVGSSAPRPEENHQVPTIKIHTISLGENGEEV
Sequence of mouse Cholecystokinin, CCK2 Receptor (CCKB), Cckbr (gene 12426) (P56481 whole entry, looked up): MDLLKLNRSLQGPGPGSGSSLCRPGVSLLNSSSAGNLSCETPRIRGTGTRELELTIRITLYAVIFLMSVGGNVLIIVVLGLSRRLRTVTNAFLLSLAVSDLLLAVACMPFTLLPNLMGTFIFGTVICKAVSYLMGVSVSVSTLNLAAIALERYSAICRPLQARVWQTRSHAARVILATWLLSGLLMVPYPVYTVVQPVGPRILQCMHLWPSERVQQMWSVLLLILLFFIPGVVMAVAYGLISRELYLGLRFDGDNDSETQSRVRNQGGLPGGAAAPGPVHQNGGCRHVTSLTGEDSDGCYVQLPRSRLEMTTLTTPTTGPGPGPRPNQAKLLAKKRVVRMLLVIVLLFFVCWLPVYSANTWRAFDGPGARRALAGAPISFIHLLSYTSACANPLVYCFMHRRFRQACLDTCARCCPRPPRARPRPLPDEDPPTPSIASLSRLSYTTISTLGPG
Sequence of guinea pig Serotonin, 5-Hydroxytryptamine Receptor 4 (5HT4), HTR4 (gene 100135548) (O70528 whole entry, looked up): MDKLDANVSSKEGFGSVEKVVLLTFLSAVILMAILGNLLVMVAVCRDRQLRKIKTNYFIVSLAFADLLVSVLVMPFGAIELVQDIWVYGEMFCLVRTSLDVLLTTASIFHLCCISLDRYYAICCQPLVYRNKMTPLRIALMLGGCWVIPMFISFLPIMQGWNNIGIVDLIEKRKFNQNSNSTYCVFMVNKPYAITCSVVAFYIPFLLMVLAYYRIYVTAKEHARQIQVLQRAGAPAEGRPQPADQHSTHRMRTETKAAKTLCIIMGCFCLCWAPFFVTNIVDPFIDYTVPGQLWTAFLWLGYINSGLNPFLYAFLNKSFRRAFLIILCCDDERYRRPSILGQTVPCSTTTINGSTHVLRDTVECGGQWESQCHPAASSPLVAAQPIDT
Sequence of human Opioid Receptor Mu (Opiate Mu), OPRM1 (gene 4988) (P35372 whole entry, looked up): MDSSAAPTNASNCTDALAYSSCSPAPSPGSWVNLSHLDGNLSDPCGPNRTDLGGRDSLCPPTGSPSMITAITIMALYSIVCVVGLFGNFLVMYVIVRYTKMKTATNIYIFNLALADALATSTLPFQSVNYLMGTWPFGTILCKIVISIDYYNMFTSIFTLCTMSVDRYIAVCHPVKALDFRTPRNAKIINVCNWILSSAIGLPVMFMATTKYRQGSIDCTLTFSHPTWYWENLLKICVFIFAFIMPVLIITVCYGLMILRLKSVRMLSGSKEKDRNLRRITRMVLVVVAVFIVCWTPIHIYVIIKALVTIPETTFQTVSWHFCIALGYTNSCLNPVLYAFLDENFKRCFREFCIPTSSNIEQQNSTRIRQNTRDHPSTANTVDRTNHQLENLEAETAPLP
Sequence of mouse Cholecystokinin, CCK1 Receptor (CCKA), Cckar (gene 12425) (O08786 whole entry, looked up): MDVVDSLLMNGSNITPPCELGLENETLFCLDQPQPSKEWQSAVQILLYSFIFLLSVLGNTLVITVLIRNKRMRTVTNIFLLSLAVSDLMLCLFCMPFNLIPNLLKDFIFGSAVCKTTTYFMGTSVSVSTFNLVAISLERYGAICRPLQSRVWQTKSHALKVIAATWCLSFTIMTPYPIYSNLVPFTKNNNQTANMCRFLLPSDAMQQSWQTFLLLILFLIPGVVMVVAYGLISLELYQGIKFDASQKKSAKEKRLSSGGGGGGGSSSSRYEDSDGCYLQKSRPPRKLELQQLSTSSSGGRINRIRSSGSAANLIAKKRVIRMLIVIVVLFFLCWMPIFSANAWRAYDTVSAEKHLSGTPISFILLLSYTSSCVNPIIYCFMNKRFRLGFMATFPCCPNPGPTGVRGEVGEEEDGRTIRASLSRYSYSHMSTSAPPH
Sequence of rat Serotonin, 5-Hydroxytryptamine Receptor (5HT), Non-Selective Binding, Htr1a (gene 24473) (P19327 whole entry, looked up): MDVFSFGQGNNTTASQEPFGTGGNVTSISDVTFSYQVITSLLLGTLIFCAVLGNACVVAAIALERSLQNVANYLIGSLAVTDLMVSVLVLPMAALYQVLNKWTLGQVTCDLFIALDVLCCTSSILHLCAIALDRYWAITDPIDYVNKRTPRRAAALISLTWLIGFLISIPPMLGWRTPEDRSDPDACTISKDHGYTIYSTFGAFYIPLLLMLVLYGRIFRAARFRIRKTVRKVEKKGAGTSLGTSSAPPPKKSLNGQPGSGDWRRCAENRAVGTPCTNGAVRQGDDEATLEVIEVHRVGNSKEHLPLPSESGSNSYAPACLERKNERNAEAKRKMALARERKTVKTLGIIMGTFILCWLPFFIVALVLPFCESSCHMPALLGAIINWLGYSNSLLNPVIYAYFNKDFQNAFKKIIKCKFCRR
Sequence of rat Serotonin, 5-Hydroxytryptamine Receptor 1 (5HT1), Non-Selective Binding, Htr1a (gene 24473) (P19327 whole entry, looked up): as above
Sequence of guinea pig Bradykinin Receptor B2 (BK2), BDKRB2 (gene 100135486) (O70526 whole entry, looked up): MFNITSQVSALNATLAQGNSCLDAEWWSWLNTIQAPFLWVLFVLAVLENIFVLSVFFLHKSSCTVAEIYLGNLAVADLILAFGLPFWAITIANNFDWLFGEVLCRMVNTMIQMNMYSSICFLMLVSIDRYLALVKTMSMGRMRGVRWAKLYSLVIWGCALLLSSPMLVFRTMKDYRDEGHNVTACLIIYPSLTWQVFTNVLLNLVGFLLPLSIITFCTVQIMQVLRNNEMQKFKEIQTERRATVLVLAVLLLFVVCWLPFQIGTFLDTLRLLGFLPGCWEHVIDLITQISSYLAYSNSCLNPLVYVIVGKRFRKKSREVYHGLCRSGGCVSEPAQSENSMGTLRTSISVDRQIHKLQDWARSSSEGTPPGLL

With `CC(=O)[O][Hg][c]1ccccc1` the AC50 [1] was 1.65 µM (active), the AC50 [2] was 16.4 µM (active) and the AC50 [3] was 38.4 µM (active). The AC50 [4] was 18.8 µM (active), the AC50 [5] was 0.0908 µM (active) and the AC50 [6] was 25 µM (active). For the same molecule, the AC50 [7] was 14.2 µM (active) and the AC50 [8] was 19.8 µM (active).
For `CCN1CCC2(CC1)COc1cc3c(cc12)N(C(=O)c1ccc(-c2ccc(-c4nnc(C)o4)cc2C)cc1)CC3`, the outcome [2] was “inactive”, the AC50 [3] was 12.5 µM (active) and the AC50 [4] was 11.9 µM (active). The AC50 [7] was 2.96 µM (active) and the AC50 [8] was 23.4 µM (active).
For `O=C1C2(Cl)C3(Cl)C4(Cl)C(Cl)(Cl)C5(Cl)C3(Cl)C1(Cl)C5(Cl)C24Cl` (configuration not stated), the outcome [1] was “inactive” and the AC50 [5] was 1.63 µM (active) and 2.66 µM (active) and 1.08 µM (active).
`O=C(O)C(F)(F)C(F)(F)C(F)(F)C(F)(F)C(F)(F)C(F)(F)C(F)(F)C(F)(F)C(F)(F)C(F)(F)F` was tested, and the AC50 [5] was 12.4 µM (active).
For `Nc1ncc([N+](=O)[O-])s1`, the AC50 [5] was 17.6 µM (active).
In the case of `ClC1=C(Cl)[C@]2(Cl)[C@H]3[C@H]([C@H]4C=C[C@H]3C4)[C@@]1(Cl)C2(Cl)Cl`, the outcome [5] is reported as “inactive”.
In the case of `COc1cc(-c2ccc(N)c(OC)c2)ccc1N`, the AC50 [2] is reported as 11.8 µM (active) and 12.6 µM (active) and the outcome [4] is reported as “inactive”.
In the case of `C=C(C)C(=O)[O][Sn]([CH2]CCC)([CH2]CCC)[CH2]CCC`, the AC50 [1] is reported as 0.281 µM (active), the AC50 [2] is reported as 18 µM (active) and the AC50 [3] is reported as 6.61 µM (active). The AC50 [4] was 6.86 µM (active), the AC50 [5] was 0.653 µM (active) and the AC50 [9] was 12 µM (active). The AC50 [6] was 2.88 µM (active), the AC50 [7] was 2.78 µM (active) and the AC50 [8] was 13.8 µM (active).
In the case of `CC(C)(C)CC(C)(C)c1ccc(O)cc1`, the AC50 [1] is reported as 12 µM (active), the AC50 [5] is reported as 16.7 µM (active) and the outcome [6] is reported as “inactive”.
